EPAC2 antag: antagonists of human EPAC2; AID 720708; EPAC2 GEF exchange of Rap1B-BODIPY-GDP, fluorescence; Potency, µM (titrated, usually from 114 µM), usual class: inhibitors; 0.18% of 360,000 active; Q8WZA2; note: nearly all actives have a fitted effect of over 45% in size
RGS4 inh: human RGS4 inhibition. Transcreener GDP fluorescence polarization, RGS4-accelerated GTP hydrolysis. AID 504845. P49798. 0.039% of 390,000 active. Potency, µM (doses to about 114 µM), usual class: inhibitors; note: nearly all actives have a fitted effect of over 75% in size
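MLSMR compounds (23 nl, pin-transferred) preincubated 10 min at room temperature with a 500nM (2x) first reagent, then RGS4 at 900nM (2x) plus Transcreener GDP mix added; fluorescence polarization (620/688 nm) read before and after 90 min at 30 °C.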
BRCA1 expr up: BRCA1 expression activation | AID 624202 | 1.1% of 380,000 active | Potency, µM (highest dose often 46.1 µM), most hits filed as activators | MCF7-BRCA1-FFLuc reporter, luminescence, 48 h; response scale: scaled: vehicle 0%, 10 µM genistein 100%; note: nearly all actives have a fitted effect of over 80% in size
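First, MCF7-BRCA1-FFLuc cells (2000/well) attach for 2 h; next, compounds are pin-added and incubated 48 h at 37 °C; finally, luciferase reagent is added and luminescence read after 15 min.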
EPAC1 antagonist: antagonists of human EPAC1; O95398; EPAC1 GEF assay, Rap1b-BODIPY-GDP exchange fluorescence; Potency, µM (doses to about 115 µM), most hits filed as inhibitors; 0.14% of 360,000 active; note: nearly all actives have a fitted effect of over 50% in size
EPAC2 ag: agonists of human EPAC2 (RAPGEF4); Q8WZA2; EPAC2 activation, biochemical qHTS; response scale: 100% = 6.5 mM cAMP response; Potency, µM (doses to about 154 µM), hits mostly activators; 0.079% of 360,000 active; AID 720711; note: nearly all actives have a fitted effect of over 50% in size
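Setup: EPAC2 100 nM, labeled Rap1B complex 250 nM, free GDP 50 uM. Compound titrations pinned in, brief spin, 5 min room temperature incubation. Kinetic fluorescence read over 30 min, normalized to 6.5 mM cAMP.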
EPAC1 agonist: activates human EPAC1 exchange factor. O95398. EPAC1 agonist qHTS, biochemical assay; response scale: 100% = response to 6.5 mM cAMP. Potency, µM (doses to about 154 µM), most hits filed as activators. 0.073% of 360,000 active. AID 720707; note: nearly all actives have a fitted effect of over 60% in size
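EPAC1 100 nM, Rap1B–BODIPY-GDP 250 nM, unlabeled GDP 50 uM; compound titration; 5 min RT; kinetic read ex480/em540 at 5-min intervals ×30 min; data normalized to 6.5 mM cAMP agonist control.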
Large screens that a line does not name were inactive. In the library only some 1.3% were active in any assay of this set; here they are far more common. Calls come from the whole dose curve; as a rule, active = well fitted curve in the direction sought with a large enough effect; inconclusive = small, poorly fitted or top-dose-only effect, or another doubt; inactive = no such curve, though single readings can be large; an effect the other way counts as inactive or inconclusive.

CC1CCc2nc3ccc(S(=O)(=O)N4CCC(C(=O)NC5CCCC5)CC4)cc3c(C(=O)O)c2C1 (configuration not stated)	none
COC(=O)[C@@H]1C[C@@]2(O)[C@H](O)[C@H](O)[C@H](O)C[C@H]2N1Cc1cc(OC)cc(OC)c1	none
COc1ccccc1NS(=O)(=O)c1cc(NC(=O)c2ccc3ccccc3n2)ccc1Cl	none
CCCc1cc(=O)n2[nH]c(-c3ccccc3)cc2n1	none
CCN1CCN(c2cc(C)c3cc(NC(=O)c4cc(OC)cc(OC)c4)ccc3n2)CC1	BRCA1 expr up 6.3µM
c1ccc(NC2=Nc3ccccc3CS2)cc1	BRCA1 expr up 3.5µM
Cc1ccc(CN2CCN(Cc3cnn(-c4ccc(F)cc4)c3)CC2CCO)o1 (configuration not stated)	none
Cc1ccc(NC(=O)COc2cccc(/C=C3\SC(=S)N(CCC(=O)O)C3=O)c2)cc1Cl	EPAC1 antagonist 50.1µM, EPAC1 agonist inconclusive
CC(=O)Nc1ccccc1OCC(=O)NC(C)c1ccccc1 (configuration not stated)	none
COc1ccc(-c2csc(-n3ncc(C(=O)O)c3C(F)(F)F)n2)cc1	EPAC2 antag inconclusive, BRCA1 expr up inconclusive
Cc1occc1C(=O)NNC(=O)c1ccccc1C(=O)O	BRCA1 expr up 10µM
O=c1cc[nH]c2c1ccc1c(=O)cc[nH]c12	none
O=[N+]([O-])c1ccc(CSc2nc3ccccc3[nH]2)cc1	BRCA1 expr up 4µM
Cc1ccc2c(CC(=O)Nc3c(C(=O)c4ccc(F)cc4)oc4ccccc34)coc2c1	none (no result: EPAC2 antag, BRCA1 expr up, EPAC1 antagonist, EPAC2 ag, EPAC1 agonist)
CCOc1ccc(/C=C\C(C)=N\O)cc1	BRCA1 expr up 2.8µM
CCc1ccc(NC(=O)CCCN2C(=O)C3CC=CCC3C2=O)cc1 (configuration not stated)	BRCA1 expr up 7.94µM
CC1CCC(NC(=O)c2ccc3nc[nH]c3c2)CC1 (configuration not stated)	BRCA1 expr up 11.2µM
O=C(COC(=O)c1c(F)cccc1Cl)NC1CCCCC1	BRCA1 expr up 11µM
C/C(=N\NC(=O)c1cccs1)c1ccc(C(=O)O)s1	BRCA1 expr up 14µM
COc1ccc(NC(=O)c2sccc2C)c([N+](=O)[O-])c1	BRCA1 expr up 11µM
COc1ccc(NC(=S)Nc2ccccn2)c(OC)c1	BRCA1 expr up 5.6µM
Cn1c2ccccc2c2cc(/C=N/NC(=O)c3cc(O)cc(O)c3)ccc21	EPAC1 antagonist inconclusive
Cc1nc(CN(C)c2ncnc3ccc(-c4ccc5c(c4)OCO5)cc23)cs1	EPAC2 antag 31.6µM (no result: RGS4 inh)
Nc1ncnc2c1nc(Br)n2[C@H]1O[C@H]2COP(=O)(O)O[C@H]2[C@@H]1O	none (no result: EPAC2 antag, BRCA1 expr up, EPAC1 antagonist, EPAC2 ag, EPAC1 agonist)
Cc1[nH]n(-c2ccccc2)c(=O)c1C(c1ccccc1[N+](=O)[O-])C(C#N)C#N (configuration not stated)	none
COCCNC(=O)/C(C#N)=C/c1c(N2CCN(c3cccc(Cl)c3)CC2)nc2c(C)cccn2c1=O	RGS4 inh inconclusive
c1ccc(-c2nnc(-c3ccncc3)o2)cc1	BRCA1 expr up 11.2µM
O=[N+]([O-])c1cccc(C=NN2CCCCCC2)c1	BRCA1 expr up 13µM
CC(C)c1ccc(Nc2nc(CC(=O)O)cs2)cc1	BRCA1 expr up 5.01µM
Cc1nn(CC(=O)c2ccccc2Cl)c(C)c1[N+](=O)[O-]	BRCA1 expr up 10µM
Cc1ccc(/C=C/C(=O)NC2=NCCS2)cc1	none
CC(OC(=O)Cn1cnc2c1c(=O)n(C)c(=O)n2C)C(=O)N(C)c1ccccc1 (configuration not stated)	none
CC(=Cc1ccccc1)C=C1SC(=S)N(CCCC(=O)Nc2ccc(C(=O)O)c(O)c2)C1=O	EPAC1 antagonist 50.1µM (no result: RGS4 inh)
CC(C)(C)C1CCC(=O)N(CCOc2ccccc2)CC1 (configuration not stated)	EPAC2 antag inconclusive, BRCA1 expr up 13µM
CC(Oc1ccc(Cl)cc1Cl)c1nc(-c2ccc(NC(=O)c3ccccn3)cc2)no1 (configuration not stated)	BRCA1 expr up 1.3µM
CC(C)c1ccc(NC(=O)C2C3C=CC4(O3)C2C(=O)N(CCN2CCOCC2)C4C(=O)NC2CCCCC2)cc1 (configuration not stated)	none
Cc1ccc(C(=O)NCC(=O)N(C)Cc2cccc(F)c2)s1	none
CC1=NN2C(=N)/C(=C\c3cc(C)n(-c4ccccc4)c3C)C(=O)N=C2S1	none
Cc1ccc(CNC(=O)Nc2cccc(C)c2)cc1	BRCA1 expr up 8.9µM
O=C(NC1CCCCC1)c1cccs1	none
O=C(NCc1ccco1)c1cc(-c2ccccc2)on1	BRCA1 expr up inconclusive
CC(C)OCCCNC(=O)C1CCC(CNS(=O)(=O)c2ccc(Cl)cc2)CC1 (configuration not stated)	EPAC1 antagonist inconclusive
COc1ccccc1C=NN1C(=O)CSC1=S	RGS4 inh inconclusive
CC(=O)Nc1ccc(C(=O)COC(=O)C2CC2C)c(F)c1 (configuration not stated)	BRCA1 expr up 6.3µM
COc1cccc(-c2ccc(-c3noc(-c4cccs4)n3)c(OC)n2)c1	RGS4 inh inconclusive
Nc1ccccc1SCc1ccccc1	none
CCCCc1ccc(Nc2ncnc3nc[nH]c23)cc1	BRCA1 expr up 4.47µM
CCOC(=O)c1c(NC(=S)Nc2ccccc2)sc2c1CCN(CC)C2	none
N=C1/C(=C/c2coc3ccccc3c2=O)C(=O)N=C2SC(c3ccco3)=NN12	EPAC2 ag 100µM, EPAC1 agonist 89.1µM
O=C(c1ccco1)N(CCC(c1ccccc1)c1ccco1)Cc1ccccc1 (configuration not stated)	EPAC2 antag inconclusive, EPAC1 antagonist 89.1µM
COc1ccc(S(=O)(=O)Nc2ccc(-c3cn4ccsc4n3)cc2)cc1C	none (no result: EPAC2 antag, EPAC1 antagonist, EPAC2 ag, EPAC1 agonist)
COc1ccc(CCn2c(O)cc3nn(-c4nc5ccccc5s4)c(=O)c-3c2C)cc1	RGS4 inh inconclusive, EPAC1 antagonist 50µM
O=C(O)c1ccc(S(=O)(=O)/N=C2\C=C(Nc3ccccc3F)C(=O)c3ccccc32)cc1	EPAC2 antag inconclusive, EPAC1 antagonist 22µM
Cc1cccc(-c2nnc(NC(=O)c3ccco3)s2)c1	BRCA1 expr up inconclusive
CCOC(=O)c1csc(NC(=O)c2ccccc2)n1	BRCA1 expr up 4µM
Cc1ccsc1C(=O)OCC(=O)N1CCc2ccccc2C1	BRCA1 expr up 7.9µM
COc1ccc(NC(=O)C=C(C)C)cc1Cl	BRCA1 expr up inconclusive
COc1cccc(NC(=O)c2ccc(CN3CCOCC3)cc2)c1	BRCA1 expr up 11µM
CCOc1ccc2nc(NC(=O)C(CC)Sc3nc(C)cc(=O)[nH]3)sc2c1 (configuration not stated)	BRCA1 expr up 5.62µM
CN(CC(=O)Nc1ccc(Cl)c(C(F)(F)F)c1)C(=O)c1ccc2c(c1)OCCO2	EPAC1 agonist 79.4µM
C=CC[N+](C)(C)CCCNC(=O)/C=N/O	EPAC2 ag inconclusive
CN(C(=O)c1ccco1)c1nnc(-c2ccc(F)cc2)s1	none

Screening data deposited in PubChem by National Center for Advancing Translational Sciences (NCATS).
